Laboratory results: PubChem BioAssay (NCI)
Compounds without any hit were thinned out: in the full panel of roughly 83,000, 20% have a hit.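 Activity criterion: percent growth below 10, measured after cells in 96-well plates were exposed to a single compound concentration for 48 hours.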 Calls of active or inactive are those of the source.

Key:
Assay in all cases: NCI-60 one-dose screen, 48 h (100 = growth as untreated, 0 = no growth, -100 = all killed)
Settings in all cases: 10 µM unless noted
[1] = tested on: HCT-15 colon
[2] = tested on: HT29 colon
[3] = tested on: SNB-19 CNS
[4] = tested on: U251 CNS
[5] = tested on: PC-3 prostate
[6] = tested on: SK-MEL-5 melanoma
[7] = tested on: UACC-62 melanoma
[8] = tested on: LOX IMVI melanoma
[9] = tested on: SK-MEL-28 melanoma

Measured: growth

Fc1ccc(-c2nn3c(-c4cc(C(F)(F)F)cc(C(F)(F)F)c4)nnc3s2)cc1
active: [3] 8.33% | [4] 4.98%
inactive: [1] 89.7% | [2] 40.2% | [5] 39.2% | [6] 56% | [7] 53.3% | [8] 63.9% | [9] 72%

COc1cccc(C2=NN(C(C)=O)C(c3cc(OC)c(OC)c(OC)c3)C2)c1 (configuration not stated)
inactive: [1] 31.6% | [3] 26.9% | [4] 31.1% | [5] 16.9% | [6] 15.7% | [7] 51.7% | [8] 48.6% | [9] 40.9%
active: [2] 8.66%

O=C(CN1CCN(c2ccc(Cl)cc2)CC1)N1CCN(c2nnc(-c3ccc(Cl)cc3)c(-c3ccc(Cl)cc3)n2)CC1
inactive: [1] 59% | [2] 57.3% | [3] 78% | [4] 74.2% | [5] 30.5% | [6] 58.2% | [7] 69.9% | [8] 51.8% | [9] 93.6%

N#Cc1c(-c2ccccc2)cc(-c2ccccc2)n(CCCCCCC(=O)O)c1=O
inactive: [1] 90.7% | [2] 97.4% | [3] 96.3% | [4] 98.1% | [5] 105% | [6] 99.8% | [7] 90.7% | [8] 89.2% | [9] 103%

O=C(Oc1cccc2ccccc12)c1ccccc1C(=O)c1ccccc1
inactive: [1] 93.2% | [2] 59.5% | [3] 101% | [4] 79.5% | [5] 47.6% | [6] 96.6% | [7] 96.6% | [8] 72.3% | [9] 119%

CNCCCn1c2c(c3ccc(F)cc3c1=O)C(=O)c1cc(OC)cnc1-2
active: [1] -3.12% | [2] -20.9% | [4] -25.8% | [5] 6.67% | [6] -97.3% | [7] -33.4% | [8] -70.7% | [9] 9.85%
inactive: [3] 11.9%

C=CCN(/C=C/CN(CC=C)CC=C)CC=C
inactive: [1] 100% | [2] 100% | [3] 97.8% | [4] 97.3% | [5] 89.4% | [6] 109% | [7] 101% | [8] 103% | [9] 98.5%

COC(=O)[C@H](Cc1cn(C)cn1)NC(=O)[C@@H](NC(=O)Nc1cc(C(F)(F)F)cc(C(F)(F)F)c1)C(C)C
active: [1] -87.6% [100 µM] | [2] -81.4% [100 µM] | [3] -90.3% [100 µM] | [4] -95.3% [100 µM] | [5] -89.6% [100 µM] | [6] -95.4% [100 µM] | [7] -93.1% [100 µM] | [8] -79.5% [100 µM] | [9] -96.5% [100 µM]

N#Cc1c(-c2ccccc2)cc(-c2ccccc2)n(CCC(=O)O)c1=O
active: [6] 3.86%
inactive: [1] 29.7% | [2] 19.3% | [3] 56.1% | [4] 38.2% | [5] 75.3% | [7] 32.3% | [8] 51% | [9] 57.3%

N/C(=N\C(N)=N\c1nc2ccccc2s1)c1ccnc(Cl)c1
inactive: [1] 29.9% | [2] 13.7% | [3] 39.4% | [4] 33.8% | [5] 37.9% | [6] 17.3% | [7] 33.9% | [8] 44.9% | [9] 62.2%

CCCCCCCC[Si](OCC)(OCC)OCC
inactive: [1] 107% | [2] 103% | [3] 100% | [4] 98.9% | [5] 91.5% | [6] 111% | [7] 104% | [8] 103% | [9] 104%

COc1ccc2nc(NC(=O)CN3CCn4c(nnc4C(F)(F)F)C3)sc2c1
inactive: [1] 93.3% | [2] 98.4% | [3] 90.5% | [4] 91.6% | [5] 98.6% | [6] 79.2% | [7] 83.9% | [8] 96.6% | [9] 102%

CC(=O)Nc1cc(C(c2ccccc2)c2ccccc2)cc(C(c2ccccc2)c2ccccc2)c1C
inactive: [1] 50.5% | [2] 47.8% | [3] 71.4% | [4] 46.8% | [5] 15.4% | [6] 45.6% | [7] 50% | [8] 53% | [9] 56.8%
